The text below walks through data of ChEMBL document CHEMBL1201862, “PubChem BioAssay data set” (2004).

About 2,100 (0.53%) of roughly 400,000 compounds were called active. Roughly 14% stayed inconclusive and do not appear here. No rule for the calls is given here. Shown is part of a subset that was picked to be rich in actives.

In this test the target is Ataxin-2 (Homo sapiens) (UniProt Q99700). In words: qHTS for Inhibitors of ATXN expression. Type of test: functional. (qHTS replaces the single test concentration by a dilution series.)
Ataxin-2 (Homo sapiens), sequence (Q99700 whole entry): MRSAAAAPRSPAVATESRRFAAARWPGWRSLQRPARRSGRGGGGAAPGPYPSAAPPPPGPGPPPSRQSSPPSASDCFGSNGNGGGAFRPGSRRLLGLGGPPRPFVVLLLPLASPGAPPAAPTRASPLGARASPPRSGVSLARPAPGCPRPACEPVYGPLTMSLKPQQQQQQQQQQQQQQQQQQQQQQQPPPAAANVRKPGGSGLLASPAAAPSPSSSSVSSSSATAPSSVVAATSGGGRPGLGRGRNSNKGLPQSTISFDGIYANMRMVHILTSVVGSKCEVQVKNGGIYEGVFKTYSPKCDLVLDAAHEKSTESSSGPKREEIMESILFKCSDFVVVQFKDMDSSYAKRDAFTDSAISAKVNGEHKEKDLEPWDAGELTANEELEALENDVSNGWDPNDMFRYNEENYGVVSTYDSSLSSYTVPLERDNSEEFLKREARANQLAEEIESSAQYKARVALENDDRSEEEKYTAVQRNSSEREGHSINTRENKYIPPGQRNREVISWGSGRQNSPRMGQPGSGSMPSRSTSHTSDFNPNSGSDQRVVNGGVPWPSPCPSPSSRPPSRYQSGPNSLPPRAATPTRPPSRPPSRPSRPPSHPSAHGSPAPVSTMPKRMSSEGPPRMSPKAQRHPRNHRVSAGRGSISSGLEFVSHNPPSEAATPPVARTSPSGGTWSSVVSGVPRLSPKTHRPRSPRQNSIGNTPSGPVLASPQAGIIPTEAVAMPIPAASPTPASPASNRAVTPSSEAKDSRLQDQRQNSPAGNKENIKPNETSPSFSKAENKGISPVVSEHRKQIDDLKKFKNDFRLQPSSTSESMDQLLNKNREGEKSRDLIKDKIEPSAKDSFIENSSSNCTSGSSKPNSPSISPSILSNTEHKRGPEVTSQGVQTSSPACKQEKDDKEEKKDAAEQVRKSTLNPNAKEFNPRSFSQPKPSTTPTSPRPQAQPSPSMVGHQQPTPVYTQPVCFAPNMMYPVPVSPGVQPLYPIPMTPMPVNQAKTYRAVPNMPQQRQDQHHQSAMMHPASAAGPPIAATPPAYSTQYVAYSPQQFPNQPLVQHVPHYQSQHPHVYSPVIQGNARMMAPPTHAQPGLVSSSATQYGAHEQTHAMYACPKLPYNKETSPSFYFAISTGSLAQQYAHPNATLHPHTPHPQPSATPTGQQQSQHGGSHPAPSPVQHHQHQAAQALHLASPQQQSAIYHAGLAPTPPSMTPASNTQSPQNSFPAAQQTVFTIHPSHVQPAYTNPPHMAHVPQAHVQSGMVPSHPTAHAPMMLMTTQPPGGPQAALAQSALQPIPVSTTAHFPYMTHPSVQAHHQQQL
For `Cc1c(Cl)cccc1-c1ccc(/C=C(\C#N)c2nc3ccccc3[nH]2)o1`, the Potency result is “inactive”.
The value for `COc1cc2nc(/C=C/c3ccc(N(C)C)cc3)sc2cc1SC` was “inactive”; that for `COC(=O)CCNC(=O)c1ccc2nc(Cc3ccc(OC)cc3)oc2c1` was “inactive”; that for `CC[C@H]1C(c2ccc(F)cc2)=NN(c2ccccc2)[C@@H]1CO` was “inactive”.
Consider `Cc1cccc(COC[C@H](CC(C)C)N2CCN(C(=O)c3ccc(C(F)(F)F)cc3)CCC2=O)c1`, for which the Potency was 35.5 µM (active).
For `COc1cccc(NC(=O)C2CCOC2=O)c1` (configuration not stated), the Potency result is “inactive”.
For the compound `O=S(=O)(c1ccccc1)N(CC(F)(F)F)c1ccc(C(O)(C(F)(F)F)C(F)(F)F)cc1`, the Potency is 22.4 µM (active).
Regarding `CS(=O)(=O)c1ccc(Cl)c(NC(=O)CSc2n[nH]c(-c3cccs3)n2)c1`, the Potency entry was “inactive”.
The value for `COc1ccc(-n2cc(C(=O)c3cc(Cl)ccc3O)cc(C#N)c2=O)cc1` was “inactive”.
On to `COc1cccc(CN2CCNC(=O)C2CC(=O)NC2CCOCC2)c1OC` (configuration not stated), for which the Potency entry was “inactive”.
With `COc1ccc(NC(=O)c2ccc(S(=O)(=O)N3CC(C)CC(C)C3)cc2)cc1S(N)(=O)=O` (configuration not stated), the Potency entry was “inactive”.
With `CC(=O)NNC(=O)c1sc(=S)n2c1[nH]c(=O)c1sccc12`, the Potency result is “inactive”.
On to `CCOC(=O)CC(NC(=O)CCc1c(C)nc2c(-c3ccccc3)c(C)nn2c1C)c1ccc(OC(C)C)cc1` (configuration not stated), for which the Potency is 39.8 µM (active).
As to `O=C(COc1coc(CN2CCc3ccccc32)cc1=O)N1CCCCC1`, the Potency result is “inactive”.
With `COC(=O)c1ccc(NC(=O)c2c(NCc3ccc(C)o3)sc3c2CCCC3)cc1`, the Potency was 35.5 µM (active).
As to `O=S(=O)(NCCc1cccs1)c1ccc(Br)cc1`, the Potency result was “inactive”.
Consider `CC[n+]1c(/C=C2\SC(c3ccccc3C)=CN2C)sc2ccccc21`, for which the Potency result is “inactive”.
Regarding `CSc1ccc(NC(=O)NCCCN2CCC(Cc3ccccc3)CC2)cc1`, the Potency was 39.8 µM (active).
The value for `Cc1ccc(S(=O)(=O)CCC(=O)OCC(=O)NC(C)c2ccccc2)cc1` (configuration not stated) was “inactive”.
Take `CC1Cc2ccccc2N1CC(=O)NC(=O)NC1CCCCC1` (configuration not stated): the Potency result was “inactive”.
In the case of `COC(=O)/C=C1/SC(NNC(=O)c2ccc(Cl)cc2Cl)=NC1=O`, the Potency result was “inactive”.
The value for `Cc1ccc(C)c(-n2c(=O)c(C#N)cc3c(=O)n4ccccc4nc32)c1` was “inactive”.
As to `Cc1ccc(C)c(N(C)S(=O)(=O)c2ccc3[nH]cc(C(=O)NC4CCCC4)c(=O)c3c2)c1`, the Potency was 28.2 µM (active).
The value for `COc1ccc(C(=O)c2oc3ccc(OC)cc3c2NC(C)=O)cc1` was “inactive”; that for `COc1cccc(C(=O)COC(=O)CCC(=O)c2ccccc2)c1` was “inactive”.
The value for `COc1ccc2nc(-c3ccccc3)cc(C(=O)N3CCC3)c2c1` was “inactive”; that for `Cc1ccc(CCC(=O)Nc2ccc(Br)cc2)o1` was “inactive”; that for `C=C1C(=O)[C@]23C[C@H]1CCC2[C@@]1(C)C(C[C@@H]3O)[C@](C)(C(=O)OC)CC[C@@H]1O` (some centres not stated) was 35.5 µM (active).
As for `O=C(O)c1ccccc1-c1ccc(C=c2sc3nc4cc(Br)cnc4n3c2=O)o1`, the Potency entry is “inactive”.
In the case of `O=C(Cn1ncc(Cl)c(Cl)c1=O)Nc1ccc2c(c1)OCO2`, the Potency was 35.5 µM (active).
With `CN(C(=O)CSc1nc2ccc(NC(=O)c3ccco3)cc2s1)c1ccccc1`, the Potency is 39.8 µM (active).
In the case of `CCN1CCN(Cc2c(O)ccc3c2O/C(=C\c2ccc(C)cc2)C3=O)CC1`, the Potency entry was “inactive”.
As for `OCCNc1nc(-c2ccccc2)c2cc(Cl)ccc2n1`, the Potency result was “inactive”.
For `Cc1cccc(N=C(S)N=Nc2c(O)n(CN3CCOCC3)c3ccccc23)c1C`, the Potency was 6.31 µM (active).
For `Cc1ccc(-n2c(=O)c(C#N)cc3c(=O)n4ccccc4nc32)cc1`, the Potency result is “inactive”.
As for `NNC(=O)c1cc2c(ccc3ccccc32)o1`, the Potency result is “inactive”.
Consider `COc1ccc(-c2cc(C(=O)Nc3ccc(S(=O)(=O)Nc4onc(C)c4C)cc3)c3ccccc3n2)cc1`, for which the Potency result was “inactive”.
Consider `COc1ccc(CCNC(=S)NC(=O)c2cc(OC)c(OC)c(OC)c2)cc1OC`, for which the Potency result was “inactive”.
`CC(C)C(NC(=O)C1CCCCC1)C(=O)NC1CCCC(C)C1C` (configuration not stated): the Potency entry is “inactive”.
On to `CCc1nnc(NS(=O)(=O)c2ccc(N/C=C/C(=O)c3ccc(C)cc3)cc2)s1`, for which the Potency result is “inactive”.
As for `COC(=O)C1=C(C)NC(=O)NC1c1ccc(N2CCC(c3ccccc3)=N2)cc1` (configuration not stated), the Potency result is “inactive”.
The value for `S=C(Nc1ccc(Cl)c(Cl)c1)NC1CCN(Cc2ccccc2)CC1` was 28.2 µM (active); that for `COc1ccc2nc(N3CCC(O)CC3)c(C#N)cc2c1` was “inactive”; that for `COc1ccc(C(=O)/C=C/C(=O)N(CC(=O)NC2CCCCC2)Cc2ccc(F)cc2)c(O)c1` was 28.2 µM (active).
As to `CC1(C)Nc2ccccc2C(=O)N1c1ccc(Br)cc1`, the Potency result is “inactive”.
Consider `COc1ccc(-c2[nH]ncc2CNC(C)c2cn(C)nc2C)c(F)c1` (configuration not stated), for which the Potency entry is “inactive”.
The value for `CCCn1nc(NC(C)=O)c2cc3cccc(C)c3nc21` was “inactive”; that for `CC(NC(=O)OC(C)(C)C)C(=O)Oc1cc2oc(=O)cc(-c3ccccc3)c2cc1Cl` (configuration not stated) was “inactive”; that for `Cc1ccc(Cn2c(CN3CCC(C(=O)NCc4cccnc4)CC3)cc3ccccc32)cc1` was 35.5 µM (active).
The value for `CCN(CC)CCOC(=O)c1ccc(NC(=O)CCCN2C(=O)/C(=C\c3cccs3)SC2=S)cc1` was 31.6 µM (active).
Take `CCN(CCCn1c(=S)[nH]c2ccc(N3CCOCC3)cc2c1=O)c1ccccc1`: the Potency entry is “inactive”.
`O=C1CCCCC/C1=N/Nc1ccc(OCc2ccccc2)cc1`: the Potency result was “inactive”.
For the compound `COc1ccc(C(=O)c2sc3nc(-c4ccccc4)ccc3c2N)cc1`, the Potency result was “inactive”.
`NC(CCc1ccccc1)c1csc(NC(=O)Nc2cccc(C(F)(F)F)c2)n1` (configuration not stated): the Potency was 39.8 µM (active).
The value for `O=C(Nc1ccc(Cl)cc1)c1cnn2c1NC(c1ccccc1)=CC2c1ccccc1` (configuration not stated) was “inactive”; that for `Cc1nn(C)c(C)c1CCC(=O)N1CCCC(Nc2ccc(C(C)C)cc2)C1` (configuration not stated) was 39.8 µM (active); that for `O=c1c2ccccc2nc(/C=C/c2cc(Br)ccc2O)n1CCCO` was “inactive”.
With `C[C@@H]1CN([C@@H](C)CO)C(=O)CCCn2nncc2CO[C@H]1CN(C)Cc1ccc(-c2ccccc2)cc1`, the Potency was 28.2 µM (active).
Take `COCCn1c(-c2cccs2)nc2nc3ccccc3nc21`: the Potency entry was “inactive”.
Turning to `Clc1ccc(/C=C\c2[nH]ccc3c4ccccc4nc2-3)cc1`, the Potency entry is “inactive”.
In the case of `O=C(CCN1CCOCC1)N/N=C/c1cc(Br)cc(Br)c1O`, the Potency result was “inactive”.
For `O=C(COc1ccc([N+](=O)[O-])cc1)N(C1CCCCC1)C1CCS(=O)(=O)C1` (configuration not stated), the Potency result was “inactive”.
`Cc1ccc(OCC(=O)Nc2ccc(CN3CCOCC3)cc2)cc1C`: the Potency entry is “inactive”.
The value for `C=CC[C@@H](CC(=O)N[C@H](CO)Cc1ccccc1)C(=O)N[C@H](COC(=O)[C@@H](CC=C)Cc1ccc(F)cc1)Cc1c[nH]c2ccccc12` was 25.1 µM (active); that for `COc1ccc(Cc2c(-c3ccc(OC)c(OC)c3)nc3c(C)cc(Br)cn23)c(C)c1` was 20 µM (active); that for `CC(Nc1nc(-c2ccc(F)cc2)cs1)c1nc2cc(Cl)c(N3CCCCC3)cc2n1CCCO` (configuration not stated) was 25.1 µM (active).
With `CCN1CCN(S(=O)(=O)c2ccc3c4c(cccc24)C(=O)N3CC)CC1`, the Potency entry was “inactive”.
`Cc1ccc(CN2CCC(CNC(=O)Nc3ccc(Cl)cc3)C2)cc1` (configuration not stated): the Potency was 39.8 µM (active).
Take `CCOC(=O)C1(Cc2ccccc2C(F)(F)F)CCN(CC(O)CO)CC1` (configuration not stated): the Potency entry is “inactive”.
On to `COc1ccccc1Sc1ccccc1/C=N/NC(N)=O`, for which the Potency was 39.8 µM (active).
For `COc1cccc(/C=C2\SC(=S)N(CCC(=O)NNC(=O)c3ccccc3OC)C2=O)c1`, the Potency entry was “inactive”.
On to `O=C1NC(=O)/C(=C\c2ccc(OCc3cccc([N+](=O)[O-])c3)cc2)N1`, for which the Potency result is “inactive”.
Turning to `CCCCCc1c(-c2ccc(Cl)cc2)ncn1CCc1ccccc1OC`, the Potency was 39.8 µM (active).
With `CCCCn1c(NC(C)=O)c(C#N)c2nc3ccccc3nc21`, the Potency result was “inactive”.
As for `CCN1CCN(c2ccc(S(=O)(=O)N3CCCCC3)cc2NC(=O)c2ccc([N+](=O)[O-])o2)CC1`, the Potency is 28.2 µM (active).
`O=C1OCCN1C(=O)[C@H]1[C@H](c2ccc(Cl)cc2)C(c2cccc(Cl)c2)=NN1c1ccc(Br)cc1`: the Potency entry was “inactive”.
The value for `CCCn1nc(NC(=O)COC)c2cc3cccc(C)c3nc21` was “inactive”; that for `COc1ccc(CCNc2ccc(C(CC(N)=O)NC(=O)c3ccc(Br)cc3)cc2[N+](=O)[O-])cc1` (configuration not stated) was 31.6 µM (active); that for `Cc1c(C(=O)c2cccc([N+](=O)[O-])c2)c2ccccn2c1CCC#N` was “inactive”.
Consider `CCS(=O)(=O)N1CCC(NC(=O)C(Cc2ccc(OC)c(OC)c2)NC(C)=O)CC1` (configuration not stated), for which the Potency entry is “inactive”.
Regarding `CC(C)C(=O)NNC(=O)CSc1nnc(-c2ccccc2)c(-c2ccccc2)n1`, the Potency result was “inactive”.
Consider `CSc1nc(O)c(C(c2ccc(C)cc2)c2c(O)nc(SC)nc2O)c(O)n1`, for which the Potency result is “inactive”.
Take `O=C(CCC(=O)N1CCOc2ccc(Cl)cc21)NCCCN1CCC(Cc2ccccc2)CC1`: the Potency is 26.7 µM (active).
As to `CCNC(=S)N1CCN(CCNC=C2C(=O)CC(C)(C)CC2=O)CC1`, the Potency result is “inactive”.
For the compound `CN(C(=O)c1ccc(NC(=O)c2ccco2)cc1)c1ccccc1`, the Potency is 7.08 µM (active).
For the compound `Cc1ccc2nc(NCCC(=O)O)nc(-c3ccccc3)c2c1`, the Potency entry is “inactive”.
With `Cc1ccccc1Cn1c(CN2CCC(C(=O)NCc3cccnc3)CC2)cc2ccccc21`, the Potency is 31.6 µM (active).
For the compound `Cc1cccn2c(=O)c3cc(C(=O)NCc4cccnc4)c(=N)n(CC4CCCO4)c3nc12` (configuration not stated), the Potency result was “inactive”.
On to `COc1cc2c(cc1OC)CN(Cc1cc(=O)n3c(-c4ccccc4)csc3n1)CC2`, for which the Potency result is “inactive”.
Consider `CCOC(=O)NN=C1c2ccccc2-c2nc3nonc3nc21`, for which the Potency is 3.77 µM (active).
Consider `CCc1cccc2sc(N3CCN(C(=O)c4ccc([N+](=O)[O-])o4)CC3)nc12`, for which the Potency is 39.8 µM (active).
The value for `CNC(=O)Nc1cc(C(F)(F)F)cc(C(F)(F)F)c1` was “inactive”; that for `COCc1cc(C)nc(SCC(=O)Oc2ccc(Cl)cc2)c1C#N` was “inactive”.
As for `CCCCc1ccc(/C(C)=N/Nc2cc(N3CCOCC3)nc(C)n2)cc1`, the Potency entry was “inactive”.
As to `Cc1nc2ccc(NC(S)=NC3CCCCC3)cc2nc1C`, the Potency entry is “inactive”.
Regarding `CCOC(=O)c1cc2c(OC)c(OC)ccc2c2ncc(C#N)c(O)c12`, the Potency result was “inactive”.
Regarding `CCN1CCN(c2nc(NCCO)c3ccccc3n2)CC1`, the Potency result was “inactive”.
The value for `Cc1ccc(-c2nc(C[S+]([O-])CC(=O)NC3CC3)c(C)o2)cc1` (configuration not stated) was “inactive”; that for `CCCc1ccc(C2Sc3ccccc3NC3=C2C(=O)c2ccccc23)cc1` (configuration not stated) was 31.6 µM (active); that for `CCN(CC)c1ccc2cc(S(=O)(=O)c3ccc(C)cc3)c(=O)oc2c1` was “inactive”.
The value for `CCOc1cc(/C=N\NC(=O)Cc2ccccc2)ccc1OCC(=O)Nc1ccc(C)c(C)c1` was 31.6 µM (active); that for `Cc1cccn2c(=O)c(C=C(C#N)C#N)c(N3CCN(c4ccccc4)CC3)nc12` was “inactive”.
